HT1080 IDH1KD tx: toxicity to HT-1080 IDH1 knockdown cells (counter line). Potency, µM (doses to about 46.1 µM), most hits filed as cytotoxic. HT-1080 IDH1 knockdown viability, ATP luminescence, 48 h. 360,000 tested, 2% active
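Viability of IDH1-knockdown HT-1080 fibrosarcoma cells was assessed by CellTiter-Glo after 48 h at 37 °C with titrated compound; concentration-effect curves were classified by fit quality and response size.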
HT1080NT lethal: kills 2HG-producing HT-1080-NT fibrosarcoma cells; 360,000 tested, 1.6% active; Potency, µM (top dose mostly 46.1 µM), most hits filed as cytotoxic; HT-1080-NT fibrosarcoma viability, CellTiter-Glo ATP luminescence, 48 h; AID 686970;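 also: NT is the 2HG producing partner of a matched IDH1 knockdown line; nearly all actives have a fitted effect of over 55% in size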
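Read-out is CellTiter-Glo luminescence after 10 minutes at room temperature, following 48 hours' compound treatment of HT-1080-NT cells (750 cells/well, RPMI, 5% FBS, 37 degrees C).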
TDP1 cell noCPT: qHTS for Inhibitors of human tyrosyl-DNA phosphodiesterase 1 (TDP1): qHTS in cells in absence of CPT | Potency, µM (titrated, usually from 46.2 µM), usual class: inhibitors | DT40 Tdp1-/- hTDP1 cells, no CPT, ATP luminescence, 48 h | AID 686978, 2013 | 420,000 tested, 15% active; also: nearly all actives have a fitted effect of over 55% in size
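Camptothecin absent (DMSO only). Human TDP1-complemented DT40 knockout cells, 400 cells/well, 37 °C for minimum 48 hr; ATP measured via CellTiter-Glo, 30 min dark incubation, luminescence.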
KB-3-1 cytotox: kills parental KB-3-1 adenocarcinoma cells; 400,000 tested, 1.4% active; Potency, µM (highest dose often 46.1 µM), actives largely listed as cytotoxic; KB-3-1 viability, CellTiter-Glo ATP luminescence, 72 h; also: nearly all actives have a fitted effect of over 60% in size
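Parental KB-3-1 adenocarcinoma cells in phenol-red-free DMEM with 10% FBS were pin-treated with compounds at several concentrations, incubated 72 h at 37 °C, and viability read by CellTiter-Glo luminescence; concentration-effect curves were fitted after normalization.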
KB-V1 MDR tox: KB-V1 MDR subline cytotoxicity; KB-V1 MDR cells viability, CellTiter-Glo, 72 h; AID 1347076; Potency, µM (doses to about 46.1 µM), hits mostly cytotoxic; 400,000 tested, 3.4% active; also: nearly all actives have a fitted effect of over 60% in size
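KB-V1 MDR subline cells in DMEM (phenol-red free, 10% FBS) exposed to compounds in qHTS concentration series for 72 h at 37 degrees C. Viability read by CellTiter-Glo luminescence; concentration-effect curves fitted after normalization and correction.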
TDP1 cell CPT: DT40-hTDP1 cell growth loss with CPT; chicken DT40 Tdp1-/-;hTDP1 cells + 20 nM CPT, ATP luminescence, 48 h; Potency, µM (titrated, usually from 46.2 µM), usual class: inhibitors; 420,000 tested, 12% active; AID 686979; also: nearly all actives have a fitted effect of over 55% in size
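Chicken DT40 Tdp1-/- cells complemented with human TDP1, 400 cells/well, exposed to compounds plus 20 nM camptothecin for at least 48 h at 37 C; viability read as ATP content by CellTiter-Glo luminescence.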
Hits are given with their value; . = inactive; ? = inconclusive; / = no result shown; [ ] = another dose, or the depositor's remark. Most compounds without a hit are left out; they make up all but 19% or so of the library. Calls follow the shape of the dose curve; as a rule, active = well fitted curve in the direction sought with a large enough effect; inconclusive = small, poorly fitted or top-dose-only effect, or another doubt; inactive = no such curve, though single readings can be large; an effect the other way counts as inactive or inconclusive.

SMILES	HT1080 IDH1KD tx	HT1080NT lethal	TDP1 cell noCPT	KB-3-1 cytotox	KB-V1 MDR tox	TDP1 cell CPT
COc1cc(/C=N\Nc2nc3ccccc3o2)cc(OC)c1OC	?	?	?	.	?	?
COc1ccc(C2/C=C\CN(S(=O)(=O)c3cccc4cccnc34)CC(=O)N2Cc2ccc(F)cc2)cc1 (configuration not stated)	.	.	?	.	.	?
COc1ccc(CNC(=O)C2CCN(Cc3nc(-c4ccc(OC)c(OC)c4)oc3C)CC2)cc1	/	/	?	.	.	?
COc1ccc(F)cc1C(=O)C1CCCN(Cc2cccn2-c2cccnc2)C1 (configuration not stated)	.	.	21µM	?	.	?
Cc1nn(C(C)C)c(C)c1CN1CCC(C(=O)Nc2cccc(-c3cccc(F)c3)c2)CC1	21µM	15µM	?	?	?	23µM
COCCN(C(=O)COC(=O)CNC(=O)c1ccc(C)cc1)c1c(N)n(Cc2ccccc2)c(=O)[nH]c1=O	.	.	.	.	.	.
COc1ccc2c(c1)[nH]c1c(=O)n(CC3CCCO3)cnc12 (configuration not stated)	.	.	.	.	21µM	.
Cc1cc(C)cc(C(=O)NN2CCOCC2)c1	.	.	.	.	.	.
CCC(c1ccc(O)c(O)c1)C(CC)c1ccc(O)c(O)c1 (configuration not stated)	20.6µM	23.1µM	1.84µM	.	.	2.91µM
O=C(NCc1ccc2c(c1)OCO2)C1CC(=O)N(CCc2ccc(F)cc2)C1 (configuration not stated)	.	.	.	.	.	.
C(=NN1CCCCCC1)c1cccc2ccccc12	.	.	?	.	.	.
Cc1ccc(NC(=O)c2cc3c(=O)n(Cc4ccco4)ccc3nc2C)cc1C	/	/	?	/	/	25.9µM
Cc1nc2sc3c(c2c(=N)n1N)CC(C)(C)OC3	.	.	.	?	.	.
CCOC(=O)N1CCN(C(=O)C[C@@H]2C[C@@]3(C(=O)OC)CCCCC=C3N(Cc3ccc(Cl)cc3Cl)C2=O)CC1	.	.	12µM	.	?	21µM
COC(=O)[C@H](Cc1ccccc1)NC(=O)NCCC1=CCCCC1	?	.	.	.	.	.
CCCn1c(SCC(=O)Nc2nc3ccccc3s2)nc2c1c(=O)n(C)c(=O)n2C	.	.	23.1µM	.	.	23.1µM
C=CC[C@@H](CC(=O)N[C@@H](CO)Cc1ccccc1)C(=O)N[C@@H](COC(=O)[C@@H](CC=C)Cc1ccc(F)cc1)Cc1c[nH]c2ccccc12	.	.	20.6µM	.	.	16.4µM
O=C(N/N=C/C(Br)=C/c1ccccc1)C(O)c1ccccc1 (configuration not stated)	.	?	8.2µM	?	?	5.8µM
O=C(CN1CCN(C(C(=O)Nc2cc(C(F)(F)F)ccc2Cl)c2ccccc2)CC1)NC1CC1 (configuration not stated)	.	.	?	?	?	21µM
COc1ccccc1N1CCN(C(=O)c2cc3c(=O)n(Cc4cccs4)ccc3nc2C)CC1	/	/	?	.	.	?
Cc1cccc(C(=O)N2CCC(=O)N([C@H](COCc3cccc(Cl)c3)Cc3ccccc3)CC2)c1	?	?	18.4µM	.	.	23.1µM
COc1ccc(-c2cn3nc(N4CCCC(C(=O)Nc5cccc(Cl)c5C)C4)sc3n2)cc1 (configuration not stated)	/	/	20.6µM	.	.	?
Cc1cccc(C)c1NC(=O)c1csc([C@@H]2O[C@H](CO)[C@H](O)[C@H](O)[C@H]2O)n1	.	.	.	.	.	.
CC(C)(C)C(=O)N1NC(=Nc2ccccc2)SC1(C)C	.	.	20.6µM	.	.	.
CC1(C(=O)NCc2cccc3ccccc23)CCN1C(=O)Cc1ccc(-c2ccccc2)cc1 (configuration not stated)	?	18µM	?	.	.	?
SMILES	HT1080 IDH1KD tx	HT1080NT lethal	TDP1 cell noCPT	KB-3-1 cytotox	KB-V1 MDR tox	TDP1 cell CPT
Cc1oc(-c2cccc(Cl)c2)nc1CN1CCC(C(=O)NC(C)C)CC1	/	/	.	.	.	.
Cc1cccc(NC(=S)Nc2cccc(C(F)(F)F)c2)n1	.	.	?	?	?	?
COc1ccc(C(CC(=O)Nc2cc(OC)c(OC)c(OC)c2)N2Cc3ccccc3C2=O)cc1 (configuration not stated)	/	/	23µM	/	/	23µM
CC(=O)c1c(C)[nH]c(C(=O)OCc2ccccc2)c1C	.	?	21µM	?	?	?
COc1cc(/C=C/C(=O)Nc2cccc(S(=O)(=O)NC3=NCCCCC3)c2)ccc1OCC#N	?	?	26µM	.	.	?
COc1cc2nc(N3CCCN(C)CC3)nc(NC3CCN(C)C3)c2cc1OC (configuration not stated)	/	/	17.8µM	?	.	12.6µM
C=Cc1ccc(Cn2c(C(=O)O)c(CNCc3cc(Br)ccc3OC)c3ccc(C)cc32)cc1	/	/	?	.	?	.
CC(=O)c1cccc(NC(=O)CCCOc2ccc(C)cc2)c1	.	.	?	.	?	.
Cc1ccc(CN2CCC(Oc3cccc(C(=O)N(C)CCN(C)C)c3)CC2)cc1C	20.6µM	?	?	.	.	?
Cc1c(CCCl)c(Cl)n2c(nc3ccccc32)c1C#N	2.3µM	2.6µM	0.65µM	2.1µM	1.6µM	0.92µM
CC(C)Cc1[nH]c(=O)c(C#N)c2c1COC(C)(C)C2	.	.	.	.	.	.
O=C(CCN1CCN(c2ccccc2F)CC1)Nc1ccc(F)cc1	.	.	?	.	.	.
CC(C)CC(C(=O)Nc1oc(-c2ccco2)c(-c2ccco2)c1C#N)N1C(=O)c2ccccc2C1=O (configuration not stated)	.	.	.	.	.	.
COc1cc2c(NC3CCN(C)CC3)nc(N3CCCCC3)nc2cc1OCCOCCN1CCCC1	/	/	?	?	.	13µM
COc1cc(C2CC(=O)Nc3cc(C)c(C)cc32)cc(OC)c1OC (configuration not stated)	?	?	12µM	9.2µM	16µM	16µM
CC1=CC(=Nc2c(C)n(C)n(-c3ccccc3)c2=O)C=C(C)C1=O	?	.	21µM	.	.	?
Cc1nc2ncnn2c(N2CCCC(C(=O)Nc3ccccc3Br)C2)c1C (configuration not stated)	.	.	14.6µM	.	10.3µM	?
Cc1ccc(-n2c(SCC(=O)c3c(N)n(C4CC4)c(=O)[nH]c3=O)nnc2N2CCOCC2)cc1	.	.	.	.	?	.
O=C1NC[C@H](CCCCN2CCN(CC3CCCCC3)C(=O)C2=O)N(Cc2ccccc2)C1=O	.	.	.	.	.	.
COc1ccccc1CCC(=O)Nc1ccc2c(c1)c(=O)n(C)n2C	.	.	.	.	.	?
CC(=O)Nc1ccc(C)cc1-c1nc2ccccc2n(CC(=O)Nc2cc(Cl)ccc2C)c1=O	/	/	.	.	.	?
COc1cccc(COC(=O)c2cc(=O)[nH]c3ccc(S(=O)(=O)N4CCOCC4)cc23)c1OC	.	.	.	.	.	.
O=C(O)Cn1c(=O)n(Cc2ccccc2)c2ccccc21	.	.	.	.	.	.
Cc1ccc(NC(=O)c2c(C)oc3ccc(O)c(CN4CCCC4)c23)c(C)c1	/	/	?	.	.	?
